Experimental data taken from PubChem BioAssay.
For part of these data: Measured potencies and affinities stand elsewhere. Calls of active or inactive are those of the source.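 Rule for the calls, unless noted: active = dose-response curve with midpoint inside the tested range, moderate steepness, significant amplitude and little compound fluorescence or bead-attachment interference; inactive = the rest.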

Experiments:
[1] = molecular target: Cell division control protein 42 homolog (Homo sapiens) (UniProt P60953); assay: inhibition of fluorescent GTP binding to constitutively active Cdc42 – biochemical, multiplex bead flow cytometry, Bodipy-FL-GTP, dose response (AID 1333;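 active = fitted half-maximal concentration within the tested dose range, moderate curve steepness, a statistically real signal drop, and little compound fluorescence or tag-binding interference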)
Chain of Cell division control protein 42 homolog (Homo sapiens) (P60953 whole entry, looked up): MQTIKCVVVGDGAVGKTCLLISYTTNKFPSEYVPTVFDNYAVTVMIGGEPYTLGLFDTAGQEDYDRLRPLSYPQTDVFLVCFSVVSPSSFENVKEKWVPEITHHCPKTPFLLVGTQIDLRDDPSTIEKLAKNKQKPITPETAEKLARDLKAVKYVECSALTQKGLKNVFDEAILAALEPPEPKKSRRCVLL

[2] = molecular target: Cell division control protein 42 homolog (Homo sapiens) (UniProt P60953); assay: inhibition of fluorescent GTP binding to wildtype Cdc42 – biochemical, multiplex bead flow cytometry, Bodipy-FL-GTP, dose response (AID 1334;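 active = fitted half-maximal concentration within the tested range, moderate curve steepness, significant signal drop, and little compound fluorescence or bead-linkage interference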); conditions: bead-based flow cytometry, Bodipy-FL-GTP binding to GST-Cdc42; at 100 µM (top of the series) unless noted
[3] = molecular target: GTPase HRas (Homo sapiens) (UniProt P01112); assay: Ras wt fluorescent GTP loading blockade – biochemical, wildtype, multiplex bead flow cytometry, dose response (AID 1335;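 active = fitted half-maximal concentration within 10 nM to 100 µM, steepness 0.5 to 2, significant signal drop, low assay interference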); conditions: bead-based flow cytometry, Bodipy-GTP binding to GST-Ras; at 100 µM (top of the series) unless noted
Chain of GTPase HRas (Homo sapiens) (P01112 whole entry, looked up): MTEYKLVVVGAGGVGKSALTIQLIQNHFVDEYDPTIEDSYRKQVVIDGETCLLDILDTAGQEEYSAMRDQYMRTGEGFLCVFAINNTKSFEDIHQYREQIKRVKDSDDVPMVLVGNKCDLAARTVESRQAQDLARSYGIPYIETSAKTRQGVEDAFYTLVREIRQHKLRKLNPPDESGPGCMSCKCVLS

[4] = test system: Ras-related protein Rab-7a (dog), GTP binding; assay: blockers of fluorescent GTP binding to Rab7 – biochemical, wildtype, multiplex bead flow cytometry, dose response (AID 1336; call rule not given here)
[5] = molecular target: Ras-related C3 botulinum toxin substrate 1 (Homo sapiens) (UniProt P63000); assay: inhibition of wildtype Rac1 nucleotide loading – biochemical, multiplex bead flow cytometry, dose response (AID 1340;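 active = dose curve with midpoint inside tested range, moderate steepness, plateau gap beyond fit error, low compound glow and bead-link interference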); conditions: GST-Rac1 beads, Bodipy-FL-GTP binding; at 100 µM (top of the series) unless noted
[6] = molecular target: GTPase HRas (Homo sapiens) (UniProt P01112); assay: blockade of GTP loading onto mutant Ras – biochemical, activated mutant, multiplex bead flow cytometry, dose response (AID 1341);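 note: GST-tagged constitutively activated Ras mutant immobilized on beads and multiplexed with other GTPases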

| SMILES | outcome [1] | fluorescence, percent of control (lower = inhibition) [2] [%] | GTP binding, percent of control [3] [%] | outcome [4] | GTP binding signal, raw median fluorescence (lower = inhibition) (MCF (arbitrary fluorescence units)) [5] | outcome [6] |
| --- | --- | --- | --- | --- | --- | --- |
| COc1ccccc1Nc1nc(-c2c(C)nc3ncccn23)cs1 | inactive | 26.5 | 57.6 | inactive | 117 | inactive |
| CC(=O)Nc1ccc(Nc2ccc3c4c(cc(=O)n3C)-c3ccccc3C(=O)c24)cc1 | inactive | 34.8 | 80.5 | inactive | 205 | inactive |
| CC(C)CCNC(=O)CN(CCN1CCOCC1)C(=O)Cn1nnc(-c2ccc(F)cc2)n1 | inactive | 97.1 | 162 | inactive | 188 | inactive |
| COc1cc2[nH]c(=S)nc(Nc3ccc(NC(C)=O)cc3)c2cc1OC | inactive | 23.4 | 52.2 | inactive | 118 | inactive |
| Cc1ccccc1C(=O)Nc1cccc(C(=O)N/N=C/c2cc(Cl)cc([N+](=O)[O-])c2O)c1 | inactive | 25.1 | 74.6 | inactive | 191 | inactive |
| Cc1cc(C)nc(Nc2nc(=O)c3ccccc3s2)n1 | inactive | 50.5 | 61.9 | inactive | 205 | inactive |
| O=C(NCc1cccnc1)c1cccn2c(=O)c3sccc3nc12 | inactive | 32.5 | 74.9 | inactive | 162 | inactive |
| COc1cc(/C=C2\SC(c3ccccc3)=NC2=O)cc(Cl)c1O | inactive | 26.3 | 71 | inactive | 190 | inactive |
| COc1ccc(Nc2nc(-c3c(C)nc4ncccn34)cs2)cc1 | inactive | 29 | 66 | inactive | 140 | inactive |
| COc1ccc2c(C)nc(N/C(N)=N/S(=O)(=O)c3ccc(C)cc3)nc2c1 | inactive | 38.9 | 87.9 | inactive | 272 | inactive |
| Cc1ccc(CNCc2c(C)[nH]c(C)c2C(=O)O)cc1 | inactive | 64.4 | 88.9 | inactive | 34.6 | inactive |
| O=C(CSc1n[nH]c(=O)[nH]c1=O)N/N=C/c1ccccc1 | inactive | 49.5 | 61.4 | inactive | 197 | inactive |
| COC(CNC(=O)C1CCCN1C(=O)OCc1ccccc1)OC (stereo not given) | inactive | 46.2 | 90.5 | inactive | 333 | inactive |
| COc1cc2[nH]c(=S)nc(NCCc3ccc(S(N)(=O)=O)cc3)c2cc1OC | inactive | 36.7 | 81.9 | inactive | 268 | inactive |
| N#CC(C#N)=C(Nc1ccc(F)cc1)SCc1cccc(Br)c1 | inactive | 45.8 | 61.7 | inactive | 181 | inactive |
| CN(C)S(=O)(=O)c1ccc(C(=O)NNc2nc(-c3ccccc3)c3cc(Br)ccc3n2)cc1 | inactive | 31.2 | 71.7 | inactive | 166 | inactive |
| COc1ccc(-c2csc(C3=C(O)CN(C(C)C)C3=N)n2)cc1OC | inactive | 31.9 | 73.2 | inactive | 181 | inactive |
| COC(=O)c1c(N2C(=O)[C@H]3[C@@H](C2=O)[C@]2(C(=O)Nc4c2ccc(C)c4C)N2CCC[C@@H]32)sc(C)c1C | inactive | 55.3 | 71.4 | inactive | 0 | inactive |
| CN(C)CCN(C(=O)c1ccc(N2C(=O)CCC2=O)cc1)c1nc2cc3c(cc2s1)OCO3 | inactive | 35.7 | 79.3 | inactive | 261 | inactive |
| COc1ccc(C(=O)Nc2nc3ccccc3[nH]2)cc1S(=O)(=O)N1CCOCC1 | inactive | 32.9 | 73.9 | inactive | 197 | inactive |

| SMILES | outcome [1] | fluorescence, percent of control (lower = inhibition) [2] [%] | GTP binding, percent of control [3] [%] | outcome [4] | GTP binding signal, raw median fluorescence (lower = inhibition) (MCF (arbitrary fluorescence units)) [5] | outcome [6] |
| --- | --- | --- | --- | --- | --- | --- |
| COc1cc(N2CCCC2)c(OC)cc1/C=C(/C#N)c1ccc(Br)cc1 | inactive | 104 | 117 | inactive | 258 | inactive |
| CCc1ccccc1NCc1sc(C(=O)O)cc1C | inactive | 61.1 | 87.1 | inactive | 31.9 | inactive |
| COc1cc(/C=C2/SC(=Nc3ccc(O)cc3)NC2=O)cc(OC)c1O | inactive | 39.8 | 84.1 | inactive | 231 | inactive |
| CC(C)NC(=O)C12CC3CC(C1)CC(n1cnc(Cl)n1)(C3)C2 | inactive | 41.5 | 89.6 | inactive | 319 | inactive |
| O=C(O)c1ccccc1OCc1ccccc1Br | inactive | 84.6 | 98 | inactive | 65.5 | inactive |
| CC(C)(C)C#CC(=O)c1ccc([N+](=O)[O-])cc1 | inactive | 37.9 | 196 | inactive | 49.6 | inactive |
| Cn1c(NC(=S)Nc2ccccc2)nc2ccccc21 | inactive | 51.8 | 63.9 | inactive | 0 | inactive |
| CCC(C)(C)NC(=O)c1ccc2c(c1)N(CC(=O)OC)C(=O)C(C)(C)O2 | inactive | 34.2 | 82.4 | inactive | 253 | inactive |
| CCCc1cc(NCc2ccccn2)n2c(nc3ccccc32)c1C#N | inactive | 30.1 | 68.2 | inactive | 167 | inactive |
| CCCCCCNc1cc2n(c(=O)n1)CCc1cc(OC)c(OC)cc1-2 | inactive | 44.7 | 104 | inactive | 128 | inactive |
| Cc1cccc(CCSc2ncccc2C(=O)O)c1 | inactive | 119 | 320 | inactive | 97 | inactive |
| O=S1(=O)N=C(N(CCO)/N=C/c2ccncc2)c2ccccc21 | inactive | 24.1 | 52.3 | inactive | 114 | inactive |
| Cc1sc2nc3c(SC(C)C(=O)O)cc(C(=O)c4ccccc4O)cn3c(=O)c2c1C (stereo not given) | inactive | 29.3 | 72.1 | inactive | 186 | inactive |
| COc1ccc(-c2cc(-c3ccccc3)c(C#N)c(=S)[nH]2)cc1 | inactive | 28.8 | 69.8 | inactive | 225 | inactive |
| COc1cc(N=c2oc3c(C)ncc(CO)c3cc2C(N)=O)cc(OC)c1OC | inactive | 26.9 | 58.2 | inactive | 139 | inactive |
| O=C(C#Cc1ccccn1)c1ccc([N+](=O)[O-])cc1 | inactive | 51 | 162 | inactive | 56.2 | inactive |
| CCOCCCNc1nc(=S)[nH]c2cc(OC)c(OC)cc12 | inactive | 60.4 | 99.7 | inactive | 111 | inactive |
| Cc1cccc(CN2C(=O)N/C(=C/c3ccc(C)s3)C2=O)c1 | inactive | 72 | 82.5 | inactive | 201 | inactive |
| O=C1c2ccccc2C(=O)N1CCCCN(C(=O)c1cc2ccccc2oc1=O)c1ccc(Cl)cc1 | inactive | 51.3 | 60.9 | inactive | 210 | inactive |
| COc1cccc(-n2nc3c(-n4ncc(C#N)c4N)nnc(C)c3c2C)c1 | inactive | 54.8 | 64.6 | inactive | 212 | inactive |

| SMILES | outcome [1] | fluorescence, percent of control (lower = inhibition) [2] [%] | GTP binding, percent of control [3] [%] | outcome [4] | GTP binding signal, raw median fluorescence (lower = inhibition) (MCF (arbitrary fluorescence units)) [5] | outcome [6] |
| --- | --- | --- | --- | --- | --- | --- |
| OCCC1CN(Cc2cccc(O)c2)CCN1CCc1ccccc1 (stereo not given) | inactive | 40.6 | 90.6 | inactive | 342 | inactive |
| CCOC(=O)c1cnc(SCc2ccc(C)cc2)nc1N | inactive | 32 | 82.3 | inactive | 238 | inactive |
| O=C(c1nn2c(C(F)(F)F)cc(-c3ccc(F)cc3)nc2c1Cl)N1CCOCC1 | inactive | 48.9 | 62.6 | inactive | 189 | inactive |
| O=C(COc1ccccc1[N+](=O)[O-])Nc1cc(Cl)ccc1C(=O)O | inactive | 32.7 | 75.6 | inactive | 215 | inactive |
| Cc1ccc(Sc2nnc(-c3ccccc3)cc2C#N)cc1 | inactive | 104 | 178 | inactive | 185 | inactive |
| COc1ccc(C2=Nn3c(nnc3-c3ccccc3)SC2)cc1OC | inactive | 37.5 | 86 | inactive | 214 | inactive |
| NOC(=O)c1cccnc1SCCc1ccccc1 | inactive | 45.9 | 125 | inactive | 63 | inactive |
| Cc1nc2c(ccc3nc(NC(=O)c4ccc(S(=O)(=O)N(C)C)cc4)sc32)s1 | inactive | 79.8 | 151 | inactive | 159 | inactive |
| Cc1cc2ccccn2c1C(=O)c1ccc(NN)c([N+](=O)[O-])c1 | inactive | 35.2 | 83.1 | inactive | 240 | inactive |
| Cc1cc(C)cc(OCCSc2nc3ccccc3n2CC(=O)O)c1 | inactive | 58.4 | 87.4 | inactive | 31 | inactive |
| COc1nc(Nc2ccc(O)cc2)nc(OC(C(F)(F)F)C(F)(F)F)n1 | inactive | 101 | 161 | inactive | 172 | inactive |
| CCOc1ccc(-n2nc3c(=O)[nH]nc(C)c3c2C)cc1 | inactive | 46.5 | 60.9 | inactive | 189 | inactive |
| CN(Cc1ccccc1)c1ccc([N+](=O)[O-])cc1C(=O)O | inactive | 41 | 87.3 | inactive | 276 | inactive |
| Cc1cc(N/N=C/c2ccc(O)cc2O)nc(-n2nc(C)cc2C)n1 | inactive | 41 | 53.3 | inactive | 141 | inactive |
| Fc1cccc(Nc2ncnc3[nH]ncc23)c1 | inactive | 30.9 | 72.3 | inactive | 177 | inactive |
| CCc1nnc(NS(=O)(=O)c2ccc(Nc3ccc4nonc4c3[N+](=O)[O-])cc2)s1 | inactive | 26.3 | 65.4 | inactive | 147 | inactive |
| O=C(Nc1nccs1)c1ccc(-c2cccc([N+](=O)[O-])c2)o1 | inactive | 31.6 | 72.4 | inactive | 181 | inactive |
| COc1cc(/C=N/NC(=O)CN(Cc2ccccc2)S(=O)(=O)c2ccc3c(c2)OCCO3)ccc1O | inactive | 40.1 | 52.5 | inactive | 126 | inactive |
| CCOc1ccc(-n2c(C)nc3cc(C(=O)NCc4ccc5c(c4)OCO5)ccc32)cc1 | inactive | 41.7 | 62.5 | inactive | 163 | inactive |
| CCOc1nnc(C)c2c(C)n(-c3cccc(Cl)c3)nc12 | inactive | 155 | 168 | inactive | 312 | inactive |
